Test results taken from PubChem BioAssay (EPA / NIEHS).
Values joined by “and” are separate entries in the source; they are usually repeats but may differ in a detail not shown here. Equal values may be shown once. Results filed as inconclusive are left out. Some compounds were tested as several samples or in several runs, with calls that do not always agree. Active and inactive are the calls of the source. The calls were made as follows, unless noted: active = hit-call score of the fitted dose curve at least 0.9, where 1 is the maximum; inactive = score below 0.9.

Tests used:
[1] = read-out: Collagen I, COL1A1 (gene 1277); test: BSK_MyoF_CollagenI: BioMAP Diversity Plus: MyoF Assay for Collagen I Biomarker Activity (AID 2284238); conditions: primary human lung fibroblasts
Method in brief: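 Multiplexed primary human lung fibroblast system; Collagen I measured by ELISA at 24 h post-dose. Increases are referenced to DMSO.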

[2] = read-out: Collagen III, COL3A1 (gene 1281); test: BSK_MyoF_CollagenIII: BioMAP Diversity Plus: MyoF Assay for Collagen III Biomarker Activity (AID 2284239); conditions: primary human lung fibroblasts
Method in brief: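 Compounds are added to primary human lung fibroblasts and left for 24 hours. Collagen III is then quantified by ELISA. Analysis takes DMSO as baseline and fits increases in signal.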

[3] = read-out: Interleukin 17F (IL17F), IL17F (gene 112744); test: BSK_BT_xIL17F: BioMAP Diversity Plus: BT Assay for Interleukin 17F (IL17F) Biomarker Activity (AID 2284243); conditions: primary human B cells with PBMC
Method in brief: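 Measures secreted IL-17F from a human B cell plus PBMC co-culture at 24 h post-dose by Luminex xMAP, with DMSO defining baseline activity.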

[4] = read-out: Actin alpha 1 (ACTA1), ACTA1 (gene 58); test: BSK_MyoF_ACTA1: BioMAP Diversity Plus: MyoF Assay for Actin alpha 1 (ACTA1) Biomarker Activity (AID 2284244); conditions: primary human lung fibroblasts
Method in brief: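 Lung fibroblasts, human primary, 24 h compound exposure → a-SMA ELISA. Positive-direction fit vs DMSO control.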

[5] = read-out: Interleukin 2 (IL2), IL2 (gene 3558); test: BSK_BT_xIL2: BioMAP Diversity Plus: BT Assay for Interleukin 2 (IL2) Biomarker Activity (AID 2284245); conditions: primary human B cells with PBMC
Method in brief: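 B cell + PBMC co-culture (human primary), compound added, 24 h incubation; secreted IL-2 measured multiplexed on Luminex xMAP; gain-of-signal fit vs DMSO.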

[6] = read-out: Basic fibroblast growth factor (bFGF), FGF2 (gene 2247); test: BSK_MyoF_bFGF: BioMAP Diversity Plus: MyoF Assay for Basic fibroblast growth factor (bFGF) Biomarker Activity (AID 2284246); conditions: primary human lung fibroblasts
Method in brief: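 ELISA-measured bFGF level serves as the read-out, taken 24 h after chemical dosing of human lung fibroblasts. Values represent signal gain over the DMSO negative control.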

[7] = read-out: Collagen IV, COL4A1 (gene 1282); test: BSK_MyoF_CollagenIV: BioMAP Diversity Plus: MyoF Assay for Collagen IV Biomarker Activity (AID 2284247); conditions: primary human lung fibroblasts
Method in brief: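 Steps: dose human lung fibroblasts; culture 24 h; quantify Collagen IV by ELISA; fit increase versus DMSO control. Parallel SRB total-protein staining (0.1% SRB after 10% TCA fixation, 560 nm) tracks overt cytotoxicity.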

[8] = read-out: Monokine induced gamma interferon (MIG), CXCL9 (gene 4283); test: BSK_KF3CT_MIG: BioMAP Diversity Plus: KF3CT Assay for Monokine induced gamma interferon (MIG) Biomarker Activity (AID 2284248); conditions: primary human keratinocytes with fibroblasts
Method in brief: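 The assay uses a co-culture of human keratinocytes and foreskin fibroblasts. Measurement occurs 24 hours after dosing, with MIG detected by ELISA and the DMSO control as baseline.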

[9] = read-out: Vascular cell adhesion molecule 1 (VCAM1), VCAM1 (gene 7412); test: BSK_BF4T_VCAM1: BioMAP Diversity Plus: BF4T Assay for Vascular cell adhesion molecule 1 (VCAM1) Biomarker Activity (AID 2284249); conditions: primary human bronchial epithelial cells with fibroblasts
Method in brief: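 Human bronchial epithelial cell and dermal fibroblast co-culture exposed 24 h. VCAM-1 measured by ELISA; parallel SRB total-protein staining for cytotoxicity. Fitted in positive direction relative to DMSO.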

[10] = read-out: Collagen I, COL1A1 (gene 1277); test: BSK_hDFCGF_CollagenI: BioMAP Diversity Plus: hDFCGF Assay for Collagen I Biomarker Activity (AID 2284250); conditions: primary human foreskin fibroblasts
Method in brief: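 Human skin primary fibroblasts dosed with test chemical, harvested at 24 h, Collagen I quantified by ELISA; parallel SRB staining (0.1% SRB after 10% TCA fixation, 560 nm) tracked cytotoxicity.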

[11] = read-out: Interferon-inducible T-cell alpha chemoattractant (ITAC), CXCL11 (gene 6373); test: BSK_hDFCGF_ITAC: BioMAP Diversity Plus: hDFCGF Assay for Interferon-inducible T-cell alpha chemoattractant (ITAC) Biomarker Activity (AID 2284251); conditions: primary human foreskin fibroblasts
Method in brief: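 ELISA readout of I-TAC after 24 h chemical exposure; human dermal foreskin fibroblast primary cells. Positive-direction fitting vs DMSO baseline. Parallel SRB total-protein staining (0.1% SRB after 10% TCA fixation, 560 nm) flags cytotoxicity.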

[12] = read-out: Plasminogen activator inhibitor-1 (PAI1), SERPINE1 (gene 5054); test: BSK_KF3CT_PAI1: BioMAP Diversity Plus: KF3CT Assay for Plasminogen activator inhibitor-1 (PAI1) Biomarker Activity (AID 2284252); conditions: primary human keratinocytes with fibroblasts
Method in brief: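 ELISA read-out of PAI-1 taken 24 h after chemical treatment of a human skin primary co-culture of keratinocytes and foreskin fibroblasts. Increases over DMSO-treated wells defined activity.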

[13] = read-out: Interleukin-8 (IL8), CXCL8 (gene 3576); test: BSK_KF3CT_IL8: BioMAP Diversity Plus: KF3CT Assay for Interleukin-8 (IL8) Biomarker Activity (AID 2284254); conditions: primary human keratinocytes with fibroblasts
Method in brief: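 ELISA detection of IL-8 from a human skin co-culture, keratinocytes with foreskin fibroblasts, at 24 h following chemical exposure, with gain of signal scored against DMSO controls.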

[14] = read-out: Macrophage Inflammatory Protein-1 Alpha (MIP1a), CCL3 (gene 6348); test: BSK_IMphg_MIP1a: BioMAP Diversity Plus: IMphg Assay for Macrophage Inflammatory Protein-1 Alpha (MIP1a) Biomarker Activity (AID 2284255); conditions: primary human endothelial cells with macrophages
Method in brief: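 Co-culture of human venular endothelial cells and macrophages exposed to compounds for 24 h; MIP-1a measured by ELISA relative to DMSO. Cytotoxicity assessed in parallel cultures by sulforhodamine B total-protein staining at 560 nm.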

[15] = read-out: Plasminogen activator inhibitor-1 (PAI1), SERPINE1 (gene 5054); test: BSK_MyoF_PAI1: BioMAP Diversity Plus: MyoF Assay for Plasminogen activator inhibitor-1 (PAI1) Biomarker Activity (AID 2284256); conditions: primary human lung fibroblasts;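 also: PAI-1 protein level measured by ELISA in fibroblast cultures; PAI-1 read 24 h after compound addition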
Method in brief: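 Activity reflects increased PAI-1, determined by ELISA and compared with DMSO, in human lung fibroblasts treated for 24 h.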

CD69, CD69 (gene 969) = test: BSK_IMphg_CD69: BioMAP Diversity Plus: IMphg Assay for CD69 Biomarker Activity (AID 2284257); conditions: primary human endothelial cells with macrophages
Method in brief: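 Human venular endothelial cells co-cultured with macrophages; CD69 quantified by ELISA 24 h after compound addition. Activity fitted in the positive direction relative to DMSO baseline; cytotoxicity tracked in parallel cultures via SRB total-protein staining.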

[16] = read-out: Eotaxin 3, CCL26 (gene 10344); test: BSK_BF4T_Eotaxin3: BioMAP Diversity Plus: BF4T Assay for Eotaxin 3 Biomarker Activity (AID 2284258); conditions: primary human bronchial epithelial cells with fibroblasts
Method in brief: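 Co-culture of human bronchial epithelial cells and dermal fibroblasts, exposed to chemicals for 24 h versus DMSO. Eotaxin-3 quantified by ELISA; cytotoxicity checked in parallel cultures by sulforhodamine B total-protein staining.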

[17] = read-out: Monocyte Chemoattractant Protein-1 (MCP1), CCL2 (gene 6347); test: BSK_BF4T_MCP1: BioMAP Diversity Plus: BF4T Assay for Monocyte Chemoattractant Protein-1 (MCP1) Biomarker Activity (AID 2284259); conditions: primary human bronchial epithelial cells with fibroblasts
Method in brief: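 Co-culture of bronchial epithelial cells and dermal fibroblasts dosed with chemical; MCP-1 measured by ELISA 24 h later. Activity fitted in positive direction versus DMSO; cytotoxicity checked by SRB staining in parallel cultures.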

[18] = CCTE_Mundy_HCI_hNP1_CellTiter: CCTE's Cell Titer-Glo 2 Assay in human neuroprogenitor cells for Viability, Mundy Lab (AID 2284241; active = hit-call score of the fitted dose curve at least 0.9, where 1 is the maximum)
Method in brief: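 Measures ATP content in human neural progenitors derived from WA09 embryonic cells. Read-out at 26.5 hours after dosing, with DMSO serving as the negative control and baseline.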

O=C(Cl)C(F)(F)C(F)(F)C(F)(F)C(F)(F)C(F)(F)C(F)(F)C(F)(F)F
outcome [1]: inactive
outcome [2]: inactive
outcome [3]: inactive
outcome [4]: inactive
outcome [5]: inactive
outcome [6]: inactive
outcome [7]: inactive
outcome [8]: inactive
outcome [9]: inactive
outcome [10]: inactive
outcome [11]: inactive
outcome [12]: inactive
outcome [13]: inactive
AC50 [14]: 237 nM (active)
outcome [14]: inactive
outcome [15]: inactive
outcome (CD69, CD69 (gene 969)): inactive
outcome [16]: inactive
outcome [17]: inactive

O=C(O)CCC(F)(F)C(F)(F)C(F)(F)C(F)(F)C(F)(F)C(F)(F)C(F)(F)F
outcome [1]: inactive
outcome [2]: inactive
outcome [18]: inactive
outcome [3]: inactive
outcome [4]: inactive
AC50 [5]: 2.38 µM (active)
outcome [5]: inactive
outcome [6]: inactive
outcome [7]: inactive
outcome [8]: inactive
outcome [9]: inactive
outcome [10]: inactive
outcome [11]: inactive
outcome [12]: inactive
AC50 [13]: 4.26 µM (active)
outcome [13]: inactive
AC50 [14]: 1.39 µM (active) and 1.57 µM (active)
outcome [15]: inactive
outcome (CD69, CD69 (gene 969)): inactive
AC50 [16]: 0.726 µM (active)
outcome [16]: inactive
AC50 [17]: 0.949 µM (active)
outcome [17]: inactive

OCC(O)CC(F)(F)C(F)(F)C(F)(F)C(F)(F)F (configuration not stated)
outcome [1]: inactive
outcome [2]: inactive
outcome [3]: inactive
outcome [4]: inactive
outcome [5]: inactive
outcome [6]: inactive
outcome [7]: inactive
outcome [8]: inactive
outcome [9]: inactive
outcome [10]: inactive
outcome [11]: inactive
outcome [12]: inactive
outcome [13]: inactive
outcome [14]: inactive
outcome [15]: inactive
outcome (CD69, CD69 (gene 969)): inactive
outcome [16]: inactive
AC50 [17]: 0.263 µM (active)
outcome [17]: inactive

C=CC(=O)OCCC(F)(F)C(F)(F)C(F)(F)C(F)(F)F
outcome [1]: inactive
outcome [2]: inactive
AC50 [3]: 20.1 µM (active) and 14.3 µM (active)
outcome [4]: inactive
AC50 [5]: 46.6 µM (active) and 48 µM (active)
outcome [6]: inactive
outcome [7]: inactive
outcome [8]: inactive
outcome [9]: inactive
outcome [10]: inactive
AC50 [11]: 25 µM (active) and 21.5 µM (active)
outcome [12]: inactive
outcome [13]: inactive
outcome [14]: inactive
outcome [15]: inactive
outcome (CD69, CD69 (gene 969)): inactive
outcome [16]: inactive
outcome [17]: inactive

O=S(=O)(OCC(F)(F)F)C(F)(F)C(F)(F)C(F)(F)C(F)(F)F
outcome [1]: inactive
outcome [2]: inactive
outcome [3]: inactive
outcome [4]: inactive
outcome [5]: inactive
outcome [6]: inactive
outcome [7]: inactive
outcome [8]: inactive
outcome [9]: inactive
outcome [10]: inactive
AC50 [11]: 30 µM (active)
outcome [12]: inactive
outcome [13]: inactive
AC50 [14]: 21 µM (active) and 5.95 µM (active)
outcome [15]: inactive
outcome (CD69, CD69 (gene 969)): inactive
outcome [16]: inactive
outcome [17]: inactive
